# Reference: ChEMBL document CHEMBL4513216, “Probing the Open Global Health Chemical Diversity Library for Multistage-Active Starting Points for Next-Generation Antimalarials” (ACS Infect Dis, 2020)
# The whole screen tested about 69,000 compounds, of which about 8,600 (12%) showed an effect of 50% or more. Shown is part of a subset that was picked to be rich in strong results.
# System: Plasmodium berghei
# Test: Screen against P. berghei liver stage (PbLuc), transformed with Luciferase, at 10uM
# Assay type: functional, HepG2
# Details: tested at 10 uM
row,Compound,INHIBITION
1,CN(C)C(CNC(=O)OCC(F)(F)F)c1ccsc1 (stereo not drawn),44.3%
2,O=C(O)c1cnc(N2CCC(O)CC2)nc1COc1cccc(F)c1,6.67%
3,Cc1nccn1CCC1CCN(C(=O)C2CC3(CCNCC3)CN2)CC1 (stereo not drawn),33.9%
4,Cc1ccc(-c2nnc(CN3CCCCC3Cn3cncn3)o2)cc1 (stereo not drawn),-29.8%
5,O=C1CC[C@H](C(=O)N(CCc2ccccc2)C2CCOC2)N1 (stereo partly drawn),55%
6,CN1CCc2ncc(CNc3cc(N(C)C)ncn3)n2CC1,21.6%
7,CCc1noc(CN2C[C@@H]3CC[C@H]2CN(C2Cc4ccccc4C2)C3)n1,12.8%
8,COCC(=O)N1CCCn2c(CN3CCCC3=O)nnc2C1,-15.6%
9,Cc1ccc(S(=O)(=O)n2ccc(C(=O)NCC(F)(F)F)c2)cc1,53.8%
10,Cc1cc(CN2CCN(C(=O)NCc3ccco3)CC2)no1,31.2%
11,CN(C)S(=O)(=O)NCC1(c2ccccc2Br)CC1,46.6%
12,CCCc1nc(N2CC[C@@H](c3ccc4c(c3)OCO4)[C@H](O)C2)no1,19.4%
13,O=S1(=O)NCC2(CCN(Cc3ccc(Cl)s3)C2)Oc2ncccc21 (stereo not drawn),30%
14,c1cc(CN2CCC(c3ccc4c(c3)OCO4)CC2)ccn1,12.515%
15,COc1ccnc(N2CCN(C(=O)c3csc(C)n3)CC2)n1,-12.6%
16,O=C(NCC1COCc2c(-c3ccncc3)nnn2C1)[C@H]1CCCO1 (stereo partly drawn),-34.6%
17,Cc1nnc2n1CCN(C(=O)c1ccn(-c3cccc(F)c3)n1)C2,-1.15%
18,COCCn1ccc2c(C(=O)NC3CN4CCC3CC4)cccc21 (stereo not drawn),63.8%
19,CCN1CCC(N2CCC(c3nc(C)cc(C)n3)C2)CC1 (stereo not drawn),23.9%
20,COCCN1CCCN(C(=O)NC(C)Cn2ccnc2)CC1 (stereo not drawn),26.3%
21,CC(C(=O)NCCOc1ccc(F)cc1)n1cncn1 (stereo not drawn),-44.3%
22,CC(NC(=O)C1CCCCC1)c1cc(O)nc(-c2cccnc2)n1 (stereo not drawn),-6.002%
23,CC(C)c1cc(C(=O)N2CC[C@@H](c3ccc4c(c3)OCO4)[C@H](O)C2)[nH]n1,15.6%
24,O=C(c1cn(-c2ccccc2Cl)nn1)N1CCSCC1,-28.8%
25,COc1ccc(C)cc1-n1c(COC(C)C)n[nH]c1=O,72.3%
26,CN1CCC(NC(=O)Cc2csc(C(C)(C)C)n2)CC1,47.2%
27,O=C(Nc1ccccn1)c1ccc(F)c(S(=O)(=O)NC2CC2)c1,4.34%

row,Compound,INHIBITION
1,O=C(CN1CCOCC1)N1CCC(c2cc(N3CCCC3)ncn2)CC1,-85.6%
2,Cc1cc(N2CCC(O)(CN(C)C(=O)CCCN)C2)c2cnccc2n1 (stereo not drawn),-16.8%
3,O=C(NCCNc1ncccn1)C1CC(=O)N(Cc2ccccc2)C1 (stereo not drawn),-24.2%
4,COCCN1CCN(CCCS(C)(=O)=O)CC1C (stereo not drawn),25.7%
5,COCC1CN(c2ccc(Cl)cc2C#N)CCO1 (stereo not drawn),53.4%
6,CC(O)CN1CCN(C(=O)c2cn(-c3ccccc3Cl)nn2)CC1 (stereo not drawn),-9.67%
7,CC1c2cc(F)ccc2CCN1C(=O)c1[nH]c(=O)[nH]c(=O)c1N (stereo not drawn),33.4%
8,Nc1cc(N2CCCC(Cc3ccc(F)cc3F)(C(=O)O)C2)ncn1 (stereo not drawn),34.4%
9,COCCN1CCC2(C1)c1ccccc1S(=O)(=O)N2C (stereo not drawn),40.5%
10,CCN(CC)CCCNC(=O)Nc1c(C)cccc1C(C)C,7.3%
11,O=C(C1CC=CC1)N1CCC2(CCN(Cc3ccccn3)C2=O)C1 (stereo not drawn),17.5%
12,O=C(NCCc1cc(N2CCOCC2)nc(N2CCCC2)n1)C1CC1,15.548%
13,Cc1ccc(CNCc2cc(Br)c3c(c2)OCO3)cc1,45.4%
14,Cc1ccccc1CNC(=O)Cn1nc(-c2ccc(F)cc2)oc1=O,50.15%
15,COc1cc(CNCC(O)c2ccccc2)cc2c1OCO2 (stereo not drawn),-54.6%
16,Cn1cc(CC(=O)N2CCCC(n3cncn3)C2)cn1 (stereo not drawn),17.4%
17,Cc1cc(C)n(Cc2cccc(C(=O)N3CCOCC3(C)C)c2)n1,-4.23%
18,c1coc(CN2CCC3(CCOCC3COCC3CC3)CC2)c1 (stereo not drawn),18.6%
19,CCc1nc(CCNC(=O)C2CCOC2)sc1C (stereo not drawn),56.8%
20,Clc1cnccc1N1CCC(OC2CCOCC2)CC1,48.5%
21,Cc1ccccc1C(CNC(=O)CSc1nnc(N)s1)N(C)C (stereo not drawn),54.7%
22,CC(C)N1CCC(c2cnc(-c3cn[nH]c3)cn2)CC1,20.5535%
23,CC(C)CCNC(=O)c1csc(NC2CC2)n1,-70.8%
24,COCCN1CCc2ncc(CNc3cc(N(C)C)ncn3)n2CC1,54.1%
25,O=C(NCC(F)F)c1ccc(S(=O)(=O)NCCc2cn[nH]c2)cc1,35.8%
26,CCc1nc(CN(C)C2CCN(CCOc3ccccc3)C2)no1 (stereo not drawn),-0.219%
